Laboratory results as given in PubChem BioAssay (EPA / NIEHS).
Active and inactive are the calls of the source. The calls were made as follows: active = hit-call score of the fitted dose curve at least 0.9, where 1 is the maximum; inactive = score below 0.9.

Columns and labels:
Settings in all cases: mRNA level, 48 h; actives raise or lower the signal
[1] = read-out: Apolipoprotein A-V (APOA5) gene, APOA5 (gene 116519); test: LTEA_HepaRG_APOA5: Life Technologies and Expression Analysis (LTEA) Assay for Apolipoprotein A-V (APOA5) gene using HepaRG (AID 2283474)
In short: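 Differentiated human HepaRG cells were exposed in duplicate for 48 h to eight half-log concentrations from 100 uM in 0.5% DMSO. APOA5 mRNA was quantified by TaqMan qRT-PCR, normalized to ACTB, GAPDH and POLR2A, and fitted bidirectionally against DMSO.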

[2] = read-out: Apoptosis regulator Bcl-2 (Homo sapiens) (UniProt P10415); test: LTEA_HepaRG_BCL2: Life Technologies and Expression Analysis (LTEA) Assay for Bcl-2 gene using HepaRG (AID 2283475)
In short: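 qRT-PCR read-out (Fluidigm TaqMan) of BCL2 transcript, normalised to three housekeeping genes, after 48 h chemical exposure of HepaRG cells; 8-point half-log series, top 100 uM, 0.5% DMSO vehicle. Gain or loss of signal fitted relative to DMSO baseline.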

[3] = read-out: Bcl-2 (BID) gene, BID (gene 637); test: LTEA_HepaRG_BID: Life Technologies and Expression Analysis (LTEA) Assay for Bcl-2 (BID) gene using HepaRG (AID 2283476)
In short: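 HepaRG, 48 h exposure, 8-pt half-log series, top 100 uM, 0.5% DMSO vehicle, duplicates. Readout: BID mRNA by TaqMan qRT-PCR; housekeeping-normalized; bidirectional curve fit vs DMSO baseline.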

[4] = read-out: Caspase-3 (Homo sapiens) (UniProt P42574); test: LTEA_HepaRG_CASP3: Life Technologies and Expression Analysis (LTEA) Assay for cysteine-aspartic acid protease (CASP3) using HepaRG (AID 2283477)
In short: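 Differentiated human HepaRG cells in serum-free induction medium were exposed 48 h to 8-point half-log concentrations from 100 uM (0.5% DMSO vehicle). CASP3 mRNA was measured by qRT-PCR, normalised to ACTB, GAPDH and POLR2A, with bidirectional fitting against DMSO.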

[5] = read-out: Cytochrome P450 (CYP24A1), CYP24A1 (gene 1591); test: LTEA_HepaRG_CYP24A1: Life Technologies and Expression Analysis (LTEA) Assay for Cytochrome P450 (CYP24A1) using HepaRG (AID 2283478)
In short: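 Differentiated HepaRG cells, pre-cultured 48 h, were exposed in duplicate for 48 h in serum-free induction medium to 8 half-log concentrations (top 100 uM, 0.5% DMSO). CYP24A1 mRNA was quantified by TaqMan qRT-PCR, normalized to ACTB/GAPDH/POLR2A, fitted bidirectionally versus DMSO.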

[6] = read-out: Cytochrome P450 (CYP1A2), CYP1A2 (gene 1544); test: LTEA_HepaRG_CYP1A2: Life Technologies and Expression Analysis (LTEA) Assay for Cytochrome P450 (CYP1A2) using HepaRG (AID 2283479)
In short: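 Differentiated human HepaRG cells in serum-free induction medium were exposed in duplicate for 48 h to 8-point half-log concentrations up to 100 uM in 0.5% DMSO. CYP1A2 mRNA measured by qRT-PCR, normalized to ACTB, GAPDH, POLR2A; bidirectional fit vs DMSO.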

[7] = read-out: cysteine-aspartic acid protease (CASP8), CASP8 (gene 841); test: LTEA_HepaRG_CASP8: Life Technologies and Expression Analysis (LTEA) Assay for cysteine-aspartic acid protease (CASP8) using HepaRG (AID 2283480)
In short: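 CASP8 transcript measured by TaqMan qRT-PCR with ACTB/GAPDH/POLR2A normalization, after 48 h chemical exposure of HepaRG cells in serum-free induction medium. Eight concentrations, top 100 uM, half-log steps, 0.5% DMSO vehicle; fits in both directions versus DMSO.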

[8] = read-out: Cytochrome P450 (CYP2B6), CYP2B6 (gene 1555); test: LTEA_HepaRG_CYP2B6: Life Technologies and Expression Analysis (LTEA) Assay for Cytochrome P450 (CYP2B6) using HepaRG (AID 2283481)
In short: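 Differentiated HepaRG cells, serum-free induction medium, exposed 48 h in duplicate to 8-point half-log concentrations from 100 uM in 0.5% DMSO. CYP2B6 mRNA by qRT-PCR, normalized to ACTB, GAPDH, POLR2A; bidirectional fit versus DMSO.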

[9] = read-out: Cytochrome P450 2C19 (Homo sapiens) (UniProt P33261); test: LTEA_HepaRG_CYP2C19: Life Technologies and Expression Analysis (LTEA) Assay for CYP2C19 using HepaRG (AID 2283482)
In short: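 Differentiated human HepaRG cells were exposed for 48 h in serum-free induction medium to 8 concentrations (top 100 uM, half-log steps, 0.5% DMSO). CYP2C19 mRNA was measured by qRT-PCR, normalized to ACTB/GAPDH/POLR2A, and fitted bidirectionally against DMSO.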

[10] = read-out: CYP2C8 (gene 1558); test: LTEA_HepaRG_CYP2C8: Life Technologies and Expression Analysis (LTEA) Assay for CYP2C8 using HepaRG (AID 2283483)
In short: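 CYP2C8 expression measured by TaqMan qRT-PCR and normalized to three housekeeping genes. HepaRG cultures were treated for 48 h with an eight-point half-log series topping at 100 uM, vehicle 0.5% DMSO, duplicates; fitted both directions against DMSO.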

Apoptosis regulator Bcl-2 (Homo sapiens), sequence (P10415 whole entry, looked up): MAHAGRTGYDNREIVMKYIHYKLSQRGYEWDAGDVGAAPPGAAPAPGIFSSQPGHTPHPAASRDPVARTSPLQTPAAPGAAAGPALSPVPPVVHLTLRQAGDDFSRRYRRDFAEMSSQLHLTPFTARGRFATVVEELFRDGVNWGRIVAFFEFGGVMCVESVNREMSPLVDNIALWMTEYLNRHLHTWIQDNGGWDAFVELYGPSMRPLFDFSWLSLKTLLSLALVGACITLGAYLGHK
Cytochrome P450 2C19 (Homo sapiens), sequence (P33261 whole entry, looked up): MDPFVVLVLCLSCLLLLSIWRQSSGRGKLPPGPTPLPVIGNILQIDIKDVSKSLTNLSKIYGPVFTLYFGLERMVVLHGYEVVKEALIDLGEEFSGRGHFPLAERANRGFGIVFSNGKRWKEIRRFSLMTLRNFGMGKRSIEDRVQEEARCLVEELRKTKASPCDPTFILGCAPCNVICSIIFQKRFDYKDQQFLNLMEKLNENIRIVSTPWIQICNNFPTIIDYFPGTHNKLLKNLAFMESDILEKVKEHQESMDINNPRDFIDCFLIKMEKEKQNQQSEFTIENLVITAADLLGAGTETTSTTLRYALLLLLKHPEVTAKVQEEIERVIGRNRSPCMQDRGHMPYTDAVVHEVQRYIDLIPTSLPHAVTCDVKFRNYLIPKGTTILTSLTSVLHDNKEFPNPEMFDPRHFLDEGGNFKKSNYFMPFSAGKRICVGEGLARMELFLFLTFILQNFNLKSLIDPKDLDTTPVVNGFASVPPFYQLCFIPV
Caspase-3 (Homo sapiens), sequence (P42574 whole entry, looked up): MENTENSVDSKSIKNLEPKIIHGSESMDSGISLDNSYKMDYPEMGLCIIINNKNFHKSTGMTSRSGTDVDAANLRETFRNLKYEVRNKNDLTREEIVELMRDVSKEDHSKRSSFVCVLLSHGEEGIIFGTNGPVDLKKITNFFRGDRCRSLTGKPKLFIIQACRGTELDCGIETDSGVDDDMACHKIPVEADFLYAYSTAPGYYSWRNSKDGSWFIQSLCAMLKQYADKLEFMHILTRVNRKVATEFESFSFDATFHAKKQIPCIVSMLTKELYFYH

Compound	outcome [1]	outcome [2]	outcome [3]	outcome [4]	outcome [5]	outcome [6]	outcome [7]	outcome [8]	outcome [9]	outcome [10]	AC50 [6]	AC50 [1]	AC50 [2]	AC50 [4]	AC50 [8]	AC50 [9]	AC50 [10]
O=C1CCCCCN1	inactive	inactive	inactive	inactive	inactive	inactive	inactive	inactive	inactive	inactive							
O=c1n(CC2CO2)c(=O)n(CC2CO2)c(=O)n1CC1CO1 (centres undefined)	inactive	inactive	inactive	inactive	inactive	inactive	inactive	inactive	inactive	inactive							
C1N2CN3CN1CN(C2)C3	inactive	inactive	inactive	inactive	inactive		inactive	inactive	inactive	inactive	68.7 µM (active)						
O=C(CCCCCCCCc1cccnc1)N1CCC(C=C(c2ccccc2)c2ccccc2)CC1			inactive		inactive		inactive				17 µM (active)	29.6 µM (active)	16.6 µM (active)	61.9 µM (active)	12.3 µM (active)	34.9 µM (active)	29.7 µM (active)
O=C1OC(=O)C2C3C=CC(C3)C12 (centres undefined)	inactive	inactive	inactive	inactive	inactive	inactive	inactive	inactive	inactive	inactive							
CN(C)c1ccc(Cc2ccc(N(C)C)cc2)cc1		inactive	inactive		inactive		inactive				13 µM (active)	76.1 µM (active)		50 µM (active)	1.6 µM (active)	12.5 µM (active)	90.6 µM (active)
CCOC(=O)c1ccc(C2CCC(NC[C@H](O)COc3ccc(O)c(NS(C)(=O)=O)c3)CC2)cc1 (some centres undefined)	inactive		inactive	inactive	inactive	inactive	inactive	inactive	inactive	inactive			2.75 µM (active)				
CCn1nc(Cc2ccccc2)cc1C1CCN(C[C@H]2C[C@H](N(C)[C@@H](C(=O)O)C(C)C)C[C@@H]2c2cccc(F)c2)CC1	inactive	inactive	inactive	inactive	inactive		inactive				79.9 µM (active)				13.7 µM (active)	17.6 µM (active)	24.6 µM (active)
Nc1nc2ncc(CNc3ccc(C(=O)N[C@@H](CCC(=O)O)C(=O)O)cc3)nc2c(=O)[nH]1	inactive	inactive	inactive	inactive	inactive	inactive	inactive	inactive	inactive	inactive							
O=C(O)CCN(C1(C(=O)NO)CCCC1)S(=O)(=O)c1ccc(Oc2ccc(F)cc2)cc1	inactive	inactive	inactive	inactive	inactive	inactive	inactive	inactive		inactive							
